Among the data in PubChem BioAssay AID425 (Sanford-Burnham Center for Chemical Genomics, 2006) are inhibition values, retold here.

Where “and” joins values, the source holds several entries; their conditions need not be identical. Identical values can stand only once. The campaign covered roughly 110,000 compounds. About 190 (0.17%) were called active. Cut-off read from the data, not from the text of the source: active = inhibition above about 50%; inactive = the rest. What follows is part of a selection rich in actives, with near analogues and random picks from the rest. Entries with a potency or affinity are not part of this list. Where a structure was tested more than once in an assay, its records may differ in their call.

For the assay, the target named is Dual specificity protein phosphatase 6 (Rattus norvegicus) (UniProt Q64346). The assay is described as follows: MKP-3 phosphatase inhibitors, primary screen, biochemical, rat enzyme, in vitro (AID 425).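 Note: plate controls were vehicle for no effect and reference inhibitor for full effect.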 The conditions noted are these: recombinant MKP-3 phosphatase activity, fluorescence; at 20 µM; stronger effect = higher value.
Chain of Dual specificity protein phosphatase 6 (Rattus norvegicus) (Q64346 whole entry, looked up): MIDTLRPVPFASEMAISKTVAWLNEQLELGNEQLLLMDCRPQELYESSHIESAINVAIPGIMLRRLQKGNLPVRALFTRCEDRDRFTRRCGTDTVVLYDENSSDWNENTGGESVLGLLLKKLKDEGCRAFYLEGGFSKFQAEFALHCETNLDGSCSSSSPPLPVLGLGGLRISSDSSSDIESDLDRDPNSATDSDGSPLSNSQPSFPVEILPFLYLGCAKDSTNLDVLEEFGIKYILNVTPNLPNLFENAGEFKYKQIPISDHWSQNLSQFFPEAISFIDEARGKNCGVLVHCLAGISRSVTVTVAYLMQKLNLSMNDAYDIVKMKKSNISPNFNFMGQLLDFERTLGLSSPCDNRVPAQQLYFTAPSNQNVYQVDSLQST
As a reminder, the inhibition is the change of the read-out against control, counted positive when it falls. With `CSc1nsc(SC)c1NC(=O)OCc1ccccc1`, the inhibition is -3.9% (inactive) and 1.7% (inactive).

Turning to `O=C(O)C1Nc2c(C(=O)N3CCOCC3)cccc2C2C=CCC12` (centres undefined), the inhibition is 0.2% (inactive). With `CC(C)(C)C1=CC(N)=C(C(C)(C)C)C(=O)C1=O`, the inhibition was 86.4% (active). With `Cc1cc([N+](=O)[O-])ccc1NCc1ccco1` the figure was 0.4% (inactive); with `CCOC(=O)c1sc2nc(SCC(=O)NCc3ccco3)n(Cc3ccccc3)c(=O)c2c1C`, -3.7% (inactive); with `CCC(C)NC(=O)/C(=C\c1ccc(OC(C)=O)c(OC)c1)NC(C)=O` (centres undefined), 97.1% (active).

With `O=C(/C=C/c1ccco1)/C=C/c1ccc(-c2ccc(Cl)c(Cl)c2)o1`, the inhibition is 75.1% (active). In the case of `CCn1cc(C(=O)NC2CCCC2)c(=O)c2cc(S(=O)(=O)N3CCOCC3)ccc21`, the inhibition is 3.9% (inactive). For the molecule `N#Cc1c(N2CCCCC2)nc(N2CCCCC2)c2c1CCN(Cc1ccccc1)C2`, the inhibition is 3.8% (inactive).

On to `CCc1nnc(NC(=O)C2CC(=O)N(c3ccc(C)cc3)C2)s1` (centres undefined), for which the inhibition was -9.9% (inactive).

Regarding `Cc1ccc(C(=O)Nc2ccccc2C(=O)N2CC(C)OC(C)C2)cc1` (centres undefined), the inhibition was 1.8% (inactive). Then `CC1(C)CC(NC(=O)CCc2ccccc2)CC(C)(C)N1`, with 3.8% (inactive) and -2.1% (inactive); and `O=C(CSc1ccc(C(=O)O)cc1)Nc1ccccc1`, with 0.1% (inactive). Turning to `C/C(=N\NS(=O)(=O)c1ccc(C)cc1)C(C)(C)CC(=O)O`, the inhibition was 0.4% (inactive). As to `O=C1NC(=S)N(c2ccc(F)cc2)C(=O)/C1=C/c1ccc(F)cc1`, the inhibition is -0.1% (inactive). With `CN(Cc1ccccc1)c1oc(-c2ccco2)nc1C#N` the figure was -1.5% (inactive); with `Cc1nc(=O)c(-c2ccccc2)c(C)n1-c1ccc(O)c(C(=O)O)c1`, -7.4% (inactive). As to `c1ccc(-c2nc(C3COc4ccccc4O3)cs2)cc1` (centres undefined), the inhibition was -4.2% (inactive). For `CCN(CC)CCCNC(=O)c1cc2nc(-c3ccc([N+](=O)[O-])cc3)cc(C(F)(F)F)n2n1`, the inhibition was 1.9% (inactive). Then `Cn1cnnc1Sc1nc2c(c(=O)n(C)c(=O)n2C)n1C`, with -3.7% (inactive); and `CC(C)[C@H](NC(=O)Nc1ccc2c(c1)OCCO2)C(=O)O`, with -0.5% (inactive).

As to `O=C(O)CCCCCN1C(=O)C(=O)/C(=C(/O)c2ccccc2)C1c1ccc(F)cc1` (centres undefined), the inhibition was 0.8% (inactive). Then `Cc1ccc(S(=O)(=O)NC(=O)N2CCc3ccccc32)cc1`, with 4.5% (inactive); and `CCOC(=O)c1ccc(NC(=O)CN(c2ccccc2OC)S(=O)(=O)c2ccccc2)cc1`, with -2.1% (inactive); and `Cc1ccc2c(c1)C1C=CCC1C(c1ccccc1[N+](=O)[O-])N2` (centres undefined), with 7% (inactive). With `Cc1ccc(-c2nc(-c3cc4cc([N+](=O)[O-])c(O)cc4oc3=O)cs2)cc1`, the inhibition was -1.3% (inactive).

Regarding `CC1(C)CC(=O)C2=C(C1)OC1=C(C(=O)CC(C)(C)C1)C2c1ccc(-c2nnc(N)s2)cc1`, the inhibition is 5.6% (inactive). Turning to `COc1ccc(Cl)cc1C(=O)Nc1ccc(N(C)C)cc1`, the inhibition is 0.6% (inactive).

In the case of `Cc1cc(=O)n2[nH]c(C)c(-c3ccccc3)c2n1`, the inhibition is 72.9% (active) and -3.2% (inactive). With `O=C(O)c1ccc(Cl)c(-c2ccc(/C=N\Nc3ccc([N+](=O)[O-])cn3)o2)c1` the figure was 8.7% (inactive).

For `Oc1ccccc1/C=N/Nc1cc(N2CCCC2)nc(N2CCCC2)n1`, the inhibition is 119% (active).

As for `CCOC(=O)N1CCC(N2C(=O)c3ccccc3C2=O)CC1`, the inhibition is 1.8% (inactive). With `O=c1/c(=C/c2ccc(-c3ccc(Cl)cc3)o2)sc2nc3ccccc3n12` the figure was -1.6% (inactive); with `COc1ccccc1/C=C/C=N/NC(=O)CSc1nc2ccccc2n1C`, 1.8% (inactive).
